The list is not random: actives were taken first. Their share in the collection is about 7.2%.
TSHR agonist – qHTS Assay for Agonists of the Thyroid Stimulating Hormone Receptor; AID 926, 2007; Potency, µM (doses to about 57.1 µM), without a hit: top-dose activation, most hits filed as activators; HEK293-CNG-TSHR cells (CNG channel as cAMP sensor), membrane potential dye, cAMP; Thyrotropin receptor (Homo sapiens), P16473; 73,000 compounds, 0.48% hits; active = well fitted activation curve with a large enough effect in the main read-out, with a control signal flat, not every such curve was filed as active; inconclusive = small, poorly fitted or top-dose-only effect, or a change in a side signal; inactive = no such curve, though single readings can be large or run the other way; % of control where 0% means no effect;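 also: the control signal comes from parental cells without the receptor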
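HEK 293 cells stably expressing TSHR and a cAMP-gated CNG channel; parental CNG-only cells as counterscreen. Cells preloaded 60 min with membrane potential dye plus 100 uM RO 20-1724, then compound 30 min; fluorescence read at 590 nm.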
HEK293 cAMP ctrl – qHTS Assay for Agonists of the Thyroid Stimulating Hormone Receptor: Activators of Intracellular cAMP Concentrations in Parental HEK 293; Potency, µM (highest dose often 57.1 µM), without a hit: top-dose activation, usual class: activators; parental HEK293 CNG cAMP sensor, membrane potential fluorescence; 73,000 compounds, 2.5% hits; also: % of control where 0% means no effect; nearly all actives have a fitted effect of over 55% in size
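Parental HEK 293 cells stably expressing a modified CNG channel (no TSHR) report cAMP rise as membrane depolarization. Membrane potential dye with 100 uM RO 20-1724 was loaded for 60 min at room temperature, then compound added for 30 min; fluorescence read at 590 nm.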
PK Bst – Pyruvate Kinase; 51,000 compounds, 1.2% hits; AID 361, 2006; purified pyruvate kinase, luminescence ATP production; ribose 5-phosphate activator present at AC10; Potency, µM; in the data active = potency below about 11 µM; inconclusive = mostly about 12 µM to 25 µM;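 the screen sought inhibitors and activators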;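 also: scaled between full activation by ribose 5 phosphate and full inhibition by luteolin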
Luciferase inh – qHTS Assay for Inhibitors of Firefly Luciferase; Luciferin 4-monooxygenase (Photinus pyralis), P08659; purified firefly luciferase, luminescence, 8 min; Potency, µM (doses to about 57.1 µM), for the others: top-dose activity change, negative = inhibition, usual class: inhibitors; 72,000 compounds, 2.2% hits; AID 411, 2009; also: % is scaled to controls: 0 for no effect and ±100 for the full control effect; nearly all actives have a fitted effect of over 40% in size
Target sequence (P08659 whole entry, looked up): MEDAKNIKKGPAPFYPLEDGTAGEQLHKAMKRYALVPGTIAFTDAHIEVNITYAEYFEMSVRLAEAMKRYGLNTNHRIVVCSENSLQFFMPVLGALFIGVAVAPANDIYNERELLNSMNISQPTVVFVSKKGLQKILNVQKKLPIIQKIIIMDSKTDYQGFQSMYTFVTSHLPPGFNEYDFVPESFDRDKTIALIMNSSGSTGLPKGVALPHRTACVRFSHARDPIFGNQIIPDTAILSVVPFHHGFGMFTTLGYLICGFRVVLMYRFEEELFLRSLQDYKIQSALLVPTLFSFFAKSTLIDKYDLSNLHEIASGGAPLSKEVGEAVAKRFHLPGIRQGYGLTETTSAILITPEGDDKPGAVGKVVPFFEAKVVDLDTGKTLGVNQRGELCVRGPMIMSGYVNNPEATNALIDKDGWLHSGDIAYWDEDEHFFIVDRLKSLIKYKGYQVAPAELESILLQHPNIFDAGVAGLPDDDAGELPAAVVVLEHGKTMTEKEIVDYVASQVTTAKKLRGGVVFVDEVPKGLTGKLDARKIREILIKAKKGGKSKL
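Compounds were tested as concentration series (qHTS) against purified P. pyralis luciferase with luciferin and 10 uM ATP in 50 mM imidazole pH 7.2, 50 mM KCl, 7 mM MgCl2, 0.01% Tween 20, 0.05% BSA. Luminescence was read after 8 min at ambient temperature.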
Tau filament bind – qHTS Assay for Tau Filament Binding; Microtubule-associated protein tau (Homo sapiens), P10636; recombinant tau filaments, thioflavin S fluorescence, 15 h; filaments grown with octadecylsulfate alongside compound; Potency, µM (titrated, usually from 57.1 µM), inactives show at the highest dose activity change, negative = inhibition; 71,000 compounds, 2% hits;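 also: % is scaled to controls: 0 for no effect and ±100 for the full control effect; actives lower thioflavin S fluorescence by blocking filaments or displacing dye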
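Thioflavine S fluorescence (ex 450, em 510 nm) reports filaments formed from 1 uM human tau plus 30 uM ODS over 15 h at 37 C (10 mM HEPES pH 7.4, 100 mM NaCl, 5 mM DTT); compounds displacing dye or blocking filaments lower signal.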
ERK AVP block – qHTS Assay for Inhibitors of the ERK Signaling Pathway using a Homogeneous Screening Assay; HEK293-V1b, vasopressin-stimulated pERK AlphaScreen; 72,000 compounds, 0.99% hits; Potency, µM (doses to about 57.5 µM), for the others: top-dose activity, negative = inhibition, hits mostly inhibitors; AID 995, 2007; also: % is scaled to controls: 0 for no effect and ±100 for the full control effect; nearly all actives have a fitted effect of over 55% in size
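Phosphorylated ERK1/2 detected via AlphaScreen bead proximity in lysates of V1b-expressing HEK293 cells given 25 nM vasopressin for 5 min after 30 min compound exposure (37 °C). AC50 from Hill equation; basal DMSO 0%, vasopressin 100%.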
* = called active by the depositor; i = inactive; ? = inconclusive; . = no result given; [ ] = remark or other dose. Unless noted, calls follow the shape of the dose curve; as a rule, active = well fitted curve in the direction sought with a large enough effect; inconclusive = small, poorly fitted or top-dose-only effect, or another doubt; inactive = no such curve, though single readings can be large; an effect the other way counts as inactive or inconclusive. Potency is read from the fitted curve at half-maximal effect.

SMILES	TSHR agonist	HEK293 cAMP ctrl	PK Bst	Luciferase inh	Tau filament bind	ERK AVP block
CC(C)CCn1c(N)c(S(=O)(=O)c2cccs2)c2nc3ccccc3nc21	13µM*	13%	>57	-6%	-19%	-17%
C[C@]1(C(=O)NCc2cc(F)cc(C(F)(F)F)c2)C=C[C@@H](Cc2ccccc2)N1C(=O)c1ccccc1	?	16µM*	.	.	62%	31%
CCNc1ncc2nc(-c3cccs3)c(=O)n(CCC#N)c2n1	-3%	15%	.	0%[11.4 µM]	i	5µM*
CCN(CC)CCCCn1c(-c2ccccc2)nc2c(NCc3ccccc3)nc(C)nc21	12%	27%	.	.	54%	8%
CCN(CC)c1ccc(-n2c(C)c(C(C)=O)c(C(C)=O)c2C)cc1	?	16µM*	>57	1%	2%	-30%
O=[N+]([O-])c1ccc(Nc2nc3ccccc3s2)cc1	-7%[11.4 µM]	-5%[11.4 µM]	.	-4%[11.4 µM]	4µM*	6%[11.5 µM]
COC(=O)[C@@]1(Cc2ccc(F)cc2)[C@H]2c3cc(C(=O)N(C)C)n(Cc4ccc(OC)c(OC)c4)c3C[C@H]2CN1C(=O)c1ccccc1	?	16µM*	.	.	15%	7%
O=C(Nc1ccc2c(c1)OCO2)C1CCCCN1S(=O)(=O)c1ccc(F)cc1 (stereo not given)	13%	16%	>57	-2%	13µM*	-19%
C=C[C@@H]1CN2CC[C@@H]1C[C@@H]2[C@@H](O)c1ccnc2ccc(OC)cc12	.	.	.	.	.	5%
c1ccc(-c2cccc(N3CC[C@@]4(CCCNC4)C3)c2)cc1	-7%	5%	.	-15%[11.4 µM]	13µM*	-29%
Cn1nnc(NC(=O)c2ccc(C(C)(C)C)cc2)n1	-3%	10%	?	10µM*	3%	-10%
Clc1ccc(Br)cc1-c1nc(-c2ccncc2)no1	17%	23%	>57	0%	8%	-20%
COC(=O)[C@@H](NC(=O)c1cc(-c2ccccc2)nc2ccccc12)c1ccccc1	?	3.2µM*	.	2%	0%	.
CC(C)c1cc(C(=O)Nc2ccc3c(c2)OCO3)no1	13%	8%	.	7.9µM*	13µM*	-6%
CCOc1ccc(NC(C)=O)cc1	-1%	24%	.	6%[25.5 µM]	7%	-10%
N#CCc1nc(CSc2nc3ccccc3s2)cs1	7%	10%	>57	-8%	-19%	0%
COc1ccc(-c2csc3c2[N+]2=CCC=C2C3=O)cc1	2%[11.4 µM]	21%[11.4 µM]	.	3%[11.4 µM]	3.2µM*	-4%[11.5 µM]
Cn1c(=O)c2[nH]c(CCNC(=O)c3ccccc3)nc2n(C)c1=O	3%[11.4 µM]	11%[11.4 µM]	.	2%[11.4 µM]	14%[11.4 µM]	30%[11.5 µM]
CCOC(=O)Cc1cc(=O)n(-c2nc3ccccc3s2)[nH]1	-25%	-15%	>57	-5%	?	-4%
CC(=O)c1cccc(NC(=O)Nc2cccnc2)c1	-7%	-1%	>57	-25%	-16%	-9%
CCOc1ccc(-n2c(COc3ccc(C)cc3)nnc2SCC(N)=O)cc1	11%	19%	>57	2%	2%	-12%
CCN(CC)c1ccc2cc(C(=O)Nc3ccccn3)c(=O)oc2c1	.	.	i	1µM*	.	.
CCN1C(=O)[C@H]2[C@H]3[C@H](O)[C@H](O)C/C(=N/NC(=O)OCc4ccc(OC)cc4)[C@H]3CC[C@@H]2C1=O	1%[11.4 µM]	11%[11.4 µM]	.	1%[11.4 µM]	.	34%[11.5 µM]
CCCn1c(SCC(=O)Nc2ccccc2C(=O)OCC)nc2c1c(=O)n(C)c(=O)n2C	10%	16%	>57	3%	2%	5%
CCOc1nc2cccc(C(=O)OC(C)OC(=O)OC3CCCCC3)c2n1Cc1ccc(-c2ccccc2-c2nn[nH]n2)cc1 (stereo not given)	.	.	.	.	.	-9%
SMILES	TSHR agonist	HEK293 cAMP ctrl	PK Bst	Luciferase inh	Tau filament bind	ERK AVP block
Cc1ccc(-c2cn(S(=O)(=O)c3cccc4nsnc34)nc2N)cc1	-35%	-23%	?	-1%	16µM*	-6%
COCCNc1ncnc2ccc(-c3ccoc3)cc12	2%	19%	.	0%[2.29 µM]	0%	8%
COc1ccc(NC(=O)N2CCC3(CC2)CCN(C(=O)c2csnn2)CC3)cc1	5%	18%	.	2%[11.4 µM]	10%	-16%
CC(C)C[C@H](NC(=O)N1CCCCCC1)C(=O)N[C@H](Cc1cn(C)c2ccccc12)C(=O)N[C@H](Cc1ccccn1)C(=O)O	3%	6%	.	3%	?	3%
Clc1ccc(OCc2nnc3n2N=C(c2ccc4c(c2)OCCO4)CS3)c(Cl)c1	?	?	>57	0%	138%	17%
Cc1onc(-c2c(Cl)cccc2Cl)c1C(=O)Nc1ccc2c(c1)OCO2	-2%	-5%	.	-4%	3.2µM*	-7%
COc1ccc(NC(=O)C2CCCCN2S(=O)(=O)c2ccc(F)cc2)cc1 (stereo not given)	15%	-2%	.	2%	-19%	.
Cc1ccc2nsnc2c1S(=O)(=O)N1CCCC1	1%	-4%	?	0%	1%	1%
CCn1c(=O)n(CC(=O)NC2CCCC(C)C2C)c(=O)c2ccccc21 (stereo not given)	?	25µM*	>57	1%	-4%	-11%
O=C(/C=C/N1CCOCC1)c1cc2ccccc2o1	22%	19%	.	13µM*	4%	1%
S=c1ccss1	.	.	.	.	.	-16%
c1coc(CN=C2NC(=NCc3ccco3)c3ccccc32)c1	-12%	-12%	>57	2%	10µM*	-9%
COC(=O)N1CCC[C@@]2(CCN(C(=O)Nc3cccc(F)c3)C2)C1	?	7.9µM*	.	1%[11.4 µM]	5%	15%
O=C(C1CCN(S(=O)(=O)c2cccc3cccnc23)CC1)N1CC=C(c2ccccc2)CC1	?	?	.	0%	479%	25µM*
COCCNc1nc(C(C)(C)C)nc2c1nnn2Cc1ccccc1Cl	?	2.5µM*	>57	3%	6%	13%
CCOc1ccc(NC(=O)c2nnn(CC(=O)Nc3ccccc3OC)c2N)cc1	-5%	-3%	.	5µM*	7%	-9%
O=C1CCC(=O)N1c1ccc(CSc2nnnn2C2CCCCC2)cc1	3%	6%	.	0%	-6%	16µM*
COc1ccccc1N(CC(=O)NC(C)(C)C)C(=O)Cn1nnc(-c2ccc(C)o2)n1	3%	8%	>57	1%	6%	7%
Cc1ccc(-c2nc3cc(NC(=O)C(C)C)ccc3o2)cc1C	11%	0%	1.7*	2µM*	312%	?
Cc1nonc1NC(=O)CSc1nc(C2CCCCC2)nc2ccccc12	?	25µM*	>57	5%	85%	8%

Bioassay records: PubChem, National Center for Advancing Translational Sciences (NCATS)
